SMILES strings stand for the structures. Inconclusive results are not listed. Unmarked numbers belong to inactive results. Active and inactive are the calls of the source. Calls come from the whole dose curve; as a rule, active = well fitted inhibition curve with a large enough effect in the repeat runs; inconclusive = weak or mixed curves; inactive = no such curve, though single readings can be large or run the other way.
% is set by controls: 0 for no effect and ±100 for the full control effect; potency is the fitted concentration of half-maximal effect.

The experiment deals with Aromatase (Homo sapiens) (UniProt P11511). Briefly: qHTS assay to identify aromatase inhibitors (AID 743083). Note: nearly all actives have a fitted effect of over 55% in size. The settings on record: MCF-7 aro ERE, testosterone-driven ERE luciferase, 24 h; series mostly up to 70.3 µM; activity, negative = inhibition: at the top concentration. In general terms: qHTS replaces the single test concentration by a dilution series.
Chain of Aromatase (Homo sapiens) (P11511 whole entry, looked up): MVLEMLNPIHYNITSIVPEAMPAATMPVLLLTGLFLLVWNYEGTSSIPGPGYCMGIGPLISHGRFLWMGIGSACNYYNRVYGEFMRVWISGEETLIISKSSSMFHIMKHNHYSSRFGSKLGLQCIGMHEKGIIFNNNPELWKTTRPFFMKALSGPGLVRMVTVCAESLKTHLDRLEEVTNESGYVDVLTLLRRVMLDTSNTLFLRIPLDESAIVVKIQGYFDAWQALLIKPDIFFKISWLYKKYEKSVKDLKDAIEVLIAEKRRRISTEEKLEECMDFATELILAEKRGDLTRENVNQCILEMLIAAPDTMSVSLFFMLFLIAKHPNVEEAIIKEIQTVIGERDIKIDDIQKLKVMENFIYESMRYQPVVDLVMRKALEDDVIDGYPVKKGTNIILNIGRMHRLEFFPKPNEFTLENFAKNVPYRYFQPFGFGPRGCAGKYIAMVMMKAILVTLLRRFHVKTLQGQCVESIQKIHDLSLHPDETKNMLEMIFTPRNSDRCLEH
On to `C[C@H](CN1CCCC1)C(=O)c1ccc(C(F)(F)F)cc1`, for which the “activity, negative = inhibition” value was 85.3%.

Take `N#Cc1ccc(CC(=O)c2cccc(C(F)(F)F)c2)cc1`: the “activity, negative = inhibition” value is -18.9%.

As for `CCCN(C1CCN(C(=O)C2CCNCC2)CC1)[C@@H]1CCc2ccc(OC)cc2C1`, the “activity, negative = inhibition” value was 12.5%.

For `COC(=O)c1cc(Cl)ccc1[N+](=O)[O-]`, the “activity, negative = inhibition” value was 2.4%.

Take `CC1=CC(=C(c2ccc(N)cc2)c2ccc(N)cc2)C=CC1=N`: the Potency was 8.41 µM (active).

Regarding `c1ccc(CCNc2nc(-c3ccccc3)cs2)cc1`, the “activity, negative = inhibition” value is 29%.

With `O=C(O)COCC(=O)O`, the “activity, negative = inhibition” value was 16.5% [at 95 µM].

As for `CC(C)(Cc1c[nH]c2ccccc12)NCC(O)COc1ccccc1C#N` (configuration not stated), the “activity, negative = inhibition” value was -15.8%.

As to `O=C(OC1C[C@H]2CC[C@@H](C1)[N+]21CCCC1)C(O)(c1ccccc1)c1ccccc1` (some centres not stated), the “activity, negative = inhibition” value was 0.178%.

As to `C=C[Si]1(C)O[Si](C)(C=C)O[Si](C)(C=C)O[Si](C)(C=C)O1` (configuration not stated), the “activity, negative = inhibition” value was 5.64%.

Consider `Cc1c(Cl)cccc1Nc1ccccc1C(=O)O`, for which the “activity, negative = inhibition” value is 20.9%.

With `O=C(O)CNc1ccccc1`, the “activity, negative = inhibition” value is 24.5%.

Take `C=C[Si](OCC)(OCC)OCC`: the “activity, negative = inhibition” value was 13.9%.

In the case of `Cc1nc2sccn2c(=O)c1CCN1CCC(=C(c2ccc(F)cc2)c2ccc(F)cc2)CC1`, the “activity, negative = inhibition” value is -6.31%.

As to `CCCCC(CC)COCCC#N` (configuration not stated), the “activity, negative = inhibition” value is -0.409%.

Consider `C[Si](C)(C)O[Si](C)(C)O[Si](C)(C)C`, for which the “activity, negative = inhibition” value is 4.63%.

Take `CCOc1ccc2c(c1)C(C)CC(C)(C)N2` (configuration not stated): the “activity, negative = inhibition” value is 5.03%.

On to `O=c1c2ccccc2oc2ccccc12`, for which the “activity, negative = inhibition” value was 34.6%.

On to `O=[N+]([O-])c1ccc(Cl)cc1Cl`, for which the “activity, negative = inhibition” value was -12.1%.

For `O=C(O)c1ccccc1[N+](=O)[O-]`, the “activity, negative = inhibition” value was -10.7%.

`CC(C(=O)O)c1ccc(/C=C2\CCCCC2=O)cc1` (configuration not stated): the “activity, negative = inhibition” value is 36%.

In the case of `O=C(NC1CCN(CCc2c[nH]c3ccccc23)CC1)c1ccccc1`, the “activity, negative = inhibition” value is 6.98%.

Values taken from PubChem BioAssay (Tox21).
